An excerpt weighted towards active compounds, which were near 14% of everything screened.
A350 autofl: qHTS Assay for Spectroscopic Profiling in A350 Spectral Region; Compound autofluorescence, 340/450 nm, Alexa 350 dye-equivalents; active compounds read high; max dye-equivalent concentration, M; 11% of 59,000 active; in the data active = max dye-equivalent concentration above about 10 nM; inconclusive = mostly about 1.1 nM to 9.6 nM
CRE-bla Fsk: Cell signaling CRE-BLA (Fsk stim) | Potency, µM (top dose mostly 38.2 µM), actives largely listed as activators | AID 662, 2007 | 2.5% of 71,000 active | CHO CRE-bla reporter (cAMP response element driving beta-lactamase), forskolin EC10, beta-lactamase ratio; active = well fitted activation curve with a large enough effect in the signal ratio, with a control signal flat, not every such curve was filed as active; inconclusive = small, poorly fitted or top-dose-only effect, or effect the other way, or a change in a side signal; the % refers to the signal ratio
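CHO CRE-bla cells, overnight plating in Opti-MEM with 0.5% dialyzed FBS; cpd titration + EC10 NKH 477, 3 h 37 °C; CCF4 2 h RT; ex 405/em 460 vs 530 ratio → %Activity, AC50.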
HSD17B inh: qHTS Assay for Inhibitors of HSD17B4, hydroxysteroid (17-beta) dehydrogenase 4; 3-hydroxyacyl-CoA dehydrogenase type-2 (Homo sapiens), Q99714; recombinant HSD17B10, NADH fluorescence kinetic; Potency, µM (top dose mostly 57.1 µM), hits mostly inhibitors; 7.6% of 75,000 active;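 note: the protocol describes HADH2 (HSD17B10) and not the HSD17B4 of the title; nearly all actives have a fitted effect of over 70% in size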
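His-tagged E. coli-expressed HADH2 at 20 nM in 100 mM Tris-HCl pH 9.0 with 0.01 % Tween-20, preincubated 15 min with compound at room temperature. Reaction with 1 mM NAD+ and 90 uM beta-hydroxybutyryl coenzyme A; NADH fluorescence (360/450 nm) read kinetically over 4 min, last minus first point.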
HADH2 inh: qHTS Assay for Inhibitors of HADH2 (Hydroxyacyl-Coenzyme A Dehydrogenase, Type II). 3.4% of 73,000 active. 3-hydroxyacyl-CoA dehydrogenase type-2 (Homo sapiens), Q99714. Potency, µM (titrated, usually from 57.1 µM), hits mostly inhibitors. recombinant HADH2, NADH fluorescence, beta-hydroxybutyryl-CoA. AID 886, 2007; note: nearly all actives have a fitted effect of over 60% in size
Target sequence (Q99714 whole entry, looked up, one chain of several): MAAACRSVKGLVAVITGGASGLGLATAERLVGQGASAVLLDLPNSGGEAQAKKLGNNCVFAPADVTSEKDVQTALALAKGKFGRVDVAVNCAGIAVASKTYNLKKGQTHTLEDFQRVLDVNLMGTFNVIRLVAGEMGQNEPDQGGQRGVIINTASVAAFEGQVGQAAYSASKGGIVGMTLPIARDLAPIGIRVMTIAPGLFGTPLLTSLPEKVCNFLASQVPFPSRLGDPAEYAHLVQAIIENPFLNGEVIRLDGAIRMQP
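Activity measured as NADH fluorescence gain (360/450 nm), taken as the change between first and last reads of a 4-min kinetic run. Conditions: pH 9.0 Tris buffer, 20 nM E. coli-expressed His-tagged enzyme, 1 mM NAD+, 90 uM beta-hydroxybutyryl-CoA; 15-min compound preincubation.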
4MU fluor: qHTS Assay for Spectroscopic Profiling in 4-MU Spectral Region | compound autofluorescence, 340/450 nm, 4-MU equivalents; active compounds read high | max dye-equivalent concentration, M | 11% of 59,000 active | AID 589, 2007; in the data active = max dye-equivalent concentration above about 10 nM; inconclusive = mostly about 1.1 nM to 9.6 nM
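Compounds in 100 mM Tris, pH 8.0, incubated 15 min at room temperature, then fluorescence read at 340 nm excitation/450 nm emission. Signal converted to 4-MU dye-equivalent concentration using an on-plate six-point 4-MU standard curve.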
AID923: qHTS Assay for Allosteric/Competitive Inhibitors of Caspase-1: Spectroscopic Profiling in AFC Spectral Region; compound fluorescence, AFC spectral region (405/520 nm); Potency, µM (top dose mostly 57.5 µM), most hits filed as activators; 1.1% of 75,000 active; AID 923, 2007
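Titrations up to 57 uM read every 20 sec for 3 min (405/520 nm) with 50 nM caspase 1 and 5 uM Ac-WEHD-AFC, pH 7.5 HEPES buffer. Fluorescence-vs-time intercept gave baseline, scaled against on-plate AFC standard.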
Large screens that a line does not name were inactive. Unless noted, calls come from the whole dose curve; as a rule, active = well fitted curve in the direction sought with a large enough effect; inconclusive = small, poorly fitted or top-dose-only effect, or another doubt; inactive = no such curve, though single readings can be large; an effect the other way counts as inactive or inconclusive.

O=[As](O)(O)c1ccc(Cc2ccc([As](=O)(O)O)cc2)cc1	CRE-bla Fsk inconclusive, HSD17B inh 3.2µM, HADH2 inh inconclusive
COc1cc2c(cc1O)C[C@H]1c3c(cc(OC)c(O)c3-2)CCN1C	CRE-bla Fsk inconclusive, HSD17B inh 32µM, HADH2 inh 32µM
CCn1c(=O)n(CC(=O)N2CCC3(CC2)OCCO3)c(=O)c2ccccc21	HADH2 inh 25µM
CC1CCCCN1CC(=O)c1ccc2cc[nH]c2c1 (configuration not stated)	CRE-bla Fsk inconclusive, HSD17B inh 32µM, HADH2 inh inconclusive (no result: A350 autofl, 4MU fluor)
O=c1[nH]c(=O)n(Cc2ccccc2)c(O)c1C=Nc1ccc(CN2CCOCC2)cc1	A350 autofl 2e-07M, CRE-bla Fsk inconclusive, HSD17B inh inconclusive, HADH2 inh inconclusive, 4MU fluor 1.6e-07M
CCn1cnc2c(Nc3cccc(Cl)c3)nc(N[C@@H]3CCCC[C@H]3N)nc21	CRE-bla Fsk inconclusive
COC(C)(C)C	none (no result: A350 autofl, 4MU fluor)
CC(C)[C@@]1(NC(=O)[C@@H]2C[C@H]3c4cccc5[nH]cc(c45)C[C@@H]3N(C)C2)O[C@]2(O)[C@H]3CCCN3C(=O)[C@H](Cc3ccccc3)N2C1=O	none
Cc1c2cnn(CC(=O)N3CCC4(CC3)OCCO4)c(=O)c2c(C)n1Cc1ccccc1	none (no result: A350 autofl, CRE-bla Fsk, 4MU fluor)
Oc1c(Cl)c(Cl)c(Cl)c(Cl)c1Cl (tested in a mixture with another compound)	CRE-bla Fsk inconclusive (no result: HSD17B inh)
CCN(CC)C(=O)N[C@H]1C=C2c3cccc4[nH]cc(c34)C[C@@H]2N(C)C1	A350 autofl 4.7e-08M, HSD17B inh 13µM, HADH2 inh 16µM, 4MU fluor 5.2e-08M
CCN(CC)C(=O)N[C@H]1C[C@H]2c3cccc4[nH]cc(c34)C[C@@H]2N(C)C1	HSD17B inh inconclusive
CC(C)Nc1ccc(Nc2ccccc2)cc1	CRE-bla Fsk inconclusive, HADH2 inh inconclusive (no result: A350 autofl, 4MU fluor)
COc1cc2c(cc1O)CCN[C@H]2C	A350 autofl 1e-07M, CRE-bla Fsk inconclusive, HADH2 inh inconclusive, 4MU fluor 1e-07M (no result: HSD17B inh, AID923)
c1ccc(Nc2ccc3ccccc3c2)cc1	HSD17B inh 32µM (no result: A350 autofl, 4MU fluor)
O=c1[nH]c2c(c(=O)n1C1CCCCC1)CCC2	none
CCCCCCn1c(O)c(C=NC2CCCCC2N)c(=O)[nH]c1=O (configuration not stated)	none
C=CCO	none (no result: A350 autofl, 4MU fluor)
C[C@@]12CCC(Cl)C[C@H]1CCC1C2CC[C@]2(C)C(=O)CCC12 (some centres not stated)	none (no result: A350 autofl, CRE-bla Fsk, HADH2 inh, 4MU fluor)
CC(C)N[C@@H](C)Cc1ccc(I)cc1	A350 autofl 1.5e-08M, 4MU fluor 1.7e-08M
COc1ccc2c(c1O)-c1c(OC)c(OC)cc3c1[C@@H](C2)N(C)CC3	none
CN(C)[C@@H]1C(=O)C(C(N)=O)=C(O)[C@@]2(O)C(=O)C3=C(O)c4c(O)cccc4[C@@](C)(O)[C@H]3C[C@@H]12	none (no result: CRE-bla Fsk, HSD17B inh, HADH2 inh, AID923)
COc1cc2c(cc1O)CC1c3c(cc(O)c(OC)c3-2)CCN1C (configuration not stated)	HSD17B inh 32µM (no result: A350 autofl, CRE-bla Fsk, HADH2 inh, 4MU fluor)
COC(=O)[C@H](N)CCCN=C(N)N[N+](=O)[O-]	none
O=C(Cn1ncc2c3ccccc3n(Cc3ccccc3)c2c1=O)N1CCC2(CC1)OCCO2	HSD17B inh 20µM
CC(C)(C)c1ccc(O)c(C[N+](C)(C)C)c1	none
Cc1ccc2ccccc2c1	none (no result: A350 autofl, 4MU fluor)
O=C(NC1(C(F)(F)F)Oc2ccccc2O1)N1CCC2(CC1)OCCO2	CRE-bla Fsk inconclusive, HSD17B inh inconclusive, HADH2 inh 2.5µM
